Assay outcomes from PubChem.
Sa growth inh: S. aureus growth inhibition at 42 and 30 °C, primary screen, LtaS inhibitor project, RN4220, two temperatures; OD600, 20 h, 42 °C; hits give low values; relative growth, % (concentration not given with the values); 0.53% of 170,000 active;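 active = relative growth at most 50% at the other temperature and 20+ points below 30 °C, or under 10% at both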
HCMV NEC inh: inhibitors of HCMV UL50-UL53 interaction, biochemical, HTRF. HCMV UL50-UL53 nuclear egress complex (human cytomegalovirus). normalized percent inhibition. inhibition, % (concentration not given with the values). 0.15% of 190,000 active. AID 1918969, 2023; in the data active = inhibition above about 27%, passing the limit was not always enough
Sa helicase inh: inhibitors of S. aureus replicative helicase, primary screen, biochemical, fluorescence unwinding readout. replicative DNA helicase (DnaC/DnaB), Staphylococcus aureus. purified S. aureus helicase, fluorescence unwinding assay. inhibition, % (no concentration beside the values). 0.05% of 120,000 active. AID 485395, 2010; in the data active = inhibition above about 25%, passing the limit was not always enough;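 also: 0% = mean of negative control wells and 100% = mean of positive control wells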
* = called active by the depositor; nt = no result shown. The sample as a whole holds a higher share of hits than the screen did.

SMILES	Sa growth inh	HCMV NEC inh	Sa helicase inh
CCCN(C(=O)Cc1c(C(=O)O)[nH]c2ccc(Cl)cc12)c1ccc(OCC)cc1	28.6*	-3.9	nt
O=C1CS/C(=C\c2nc3ccccc3s2)N1	143.9	-19.0	-16.0
O=C(O)CCc1nc2ccc(C(=O)O)cc2[nH]1	81.6	nt	-10.0
COc1cc(C(=O)Nc2ccc(Cl)c(-c3nc4cc(Cl)ccc4o3)c2)cc(OC)c1OC	nt	-2.6	nt
CC(=O)Nc1nnc(-c2cccs2)o1	nt	1.1	-4.0
CC1CCc2nc(NC(=O)c3ccc(F)c(F)c3)sc2C1 (stereo unspecified)	nt	-14.3	-7.0
Cc1nc(-c2cccs2)cs1	75.8	-20.0	17.0
CO[C@H]1/C=C/O[C@@]2(C)Oc3c(C)c(O)c4c(O)c(c(/C=N/N5CCN(C)CC5)c(O)c4c3C2=O)NC(=O)/C(C)=C\C=C\[C@H](C)[C@H](O)[C@@H](C)[C@@H](O)[C@@H](C)[C@H](OC(C)=O)[C@@H]1C	1.6*	-90.2	nt
Cc1ccc(C)c(-c2nnc(NC(=O)c3cccc(S(C)(=O)=O)c3)o2)c1	5.5*	2.8	12.0
FC(F)Sc1ccc(N=C=S)cc1	-0.8*	-22.8	3.0
CCc1nnc(NC(=O)c2nc(S(=O)(=O)Cc3cccc(C)c3)ncc2Cl)s1	11.4	-32.9	nt
O=C(COn1nnc2ccccc21)N1CCc2ccccc2C1	93.2	18.6	-2.0
CSc1nc(NC(C)C)c(C#N)c(-c2ccccc2)n1	nt	28.8*	nt
CC1=C(C(=O)Nc2ccccc2)C(c2cccs2)C(C#N)=C(SCC(=O)Nc2ccc(F)cc2)N1 (stereo unspecified)	nt	-6.9	-17.0
CC1CC(CCC(=O)Nc2ccc(S(N)(=O)=O)cc2)C(=O)O1 (stereo unspecified)	121.2	nt	4.0
CCCCN1C(C(=O)c2ccccc2)=C(OC(C)=O)c2ccccc2S1(=O)=O	-0.5*	-18.0	nt
CCOc1c(OC)cc(/C=C2/C(=O)N(c3ccc(S(N)(=O)=O)cc3)N=C2C)cc1[N+](=O)[O-]	nt	-9.7	nt
N#Cc1ccc2c(c1)nc1c3ccc4c5c(ccc(c(=O)n21)c53)C(=O)NC4=O	0.9*	-54.0	5.0
O=C(NC(=O)c1ccccc1O)c1cccs1	130.6	-19.8	nt
Cc1cc(C)cc(NC(=S)NC2CCCCC2)c1	78.5	-31.4	nt
CC(Oc1ccc(F)cc1)C(=O)Nc1nc(-c2ccc(F)cc2)ns1 (stereo unspecified)	2.3*	-28.2	nt
O=C(Nc1ccc(F)cc1Cl)C1CCCN(c2nc3cccnc3s2)C1 (stereo unspecified)	nt	-2.9	nt
COc1ccc2sc(N(CCN(C)C)C(=O)c3ccccc3Cl)nc2c1	nt	-2.4	nt
CCCCn1c2nc3ccccc3nc2c2cccc(C)c21	98.9	-0.5	-13.0
NC(N)=N/N=C/c1cn(-c2ccccc2)nc1-c1ccccc1	-1.6*	-16.4	-19.0
SMILES	Sa growth inh	HCMV NEC inh	Sa helicase inh
CSC1=NCCN1C(=O)Cc1ccccc1	92.6	-25.3	-9.0
Cc1ccc(C)c(CNc2ccc3[nH]ncc3c2)c1	18.8	-35.1	3.0
Cc1ccc2[nH]c(C)cc(=S)c2c1	5.8*	-103.3	1.0
Cc1ccc(CN(C)Cc2cc(=O)oc3cc4c(cc23)CCC4)o1	70.8	-25.3	7.0
Nc1ccc(O)c(C(=O)O)c1	80.5	-68.0	nt
O=C(O)COCC(=O)Nc1ccc2c(c1)oc1ccccc12	99.5	nt	22.0
CCCCN(CC)c1nc(N)c2c(N)nc(SCC(=O)O)cc2c1C#N	6.2*	4.5	-15.0
N#Cc1c(N2CCCC(O)C2)nc(N)c2c(N)nc3c(c12)CC(=O)N3C12CC3CC(CC(C3)C1)C2 (stereo unspecified)	100.4	80.1*	-4.0
O=C(NCCc1ccccc1)c1ccc(CS(=O)Cc2cccc(Cl)c2)o1 (stereo unspecified)	86.4	-0.8	2.0
CCc1nc(SCC(=O)Nc2nncs2)n[nH]1	nt	-14.2	nt
Cc1[nH]n2c(=O)cc(-c3ccc(F)cc3)nc2c1-c1ccccc1	nt	-9.5	nt
Cc1oc2c(c1C(=O)NCCC(C)C)C(=O)c1ccccc1C2=O	17.4	nt	-6.0
COC(=O)CNC(c1ccccc1)c1cc(Br)ccc1NC(=O)c1ccc(Cl)cc1 (stereo unspecified)	101.3	-29.7	nt
